# The supplement of paper PMC6411743
# ± gives the standard deviation of the averaged measurements. Of roughly 6,500 targets only a part is listed; those with the largest changes were picked by preference.
# Tests used:
# Assay in all cases: NP40-soluble protein abundance relative to vehicle (solubility fold change) (ratio); higher = more soluble protein in presence of ATP
# LAGE3 = biological target: T1, LAGE3 (UniProt Q14657)
# T1 sequence (whole entry): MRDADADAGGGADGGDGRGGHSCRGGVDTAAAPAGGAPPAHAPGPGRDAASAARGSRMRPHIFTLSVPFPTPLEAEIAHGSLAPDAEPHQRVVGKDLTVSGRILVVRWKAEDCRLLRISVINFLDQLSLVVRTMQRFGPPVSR
# Summary of the method: (§1)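 Each value is a fold change relative to the detergent-processed vehicle, calculated per replicate from vsn-normalised intensities. Jurkat crude lysate received eight concentrations (0.1 to 10 mM) for 10 min at room temperature and 3 min at 37 °C, then was solubilised in 0.8% NP40 with benzonase (60 min, 4 °C). The ultracentrifuged supernatant was TMT-labelled and run by LC-MS/MS in three independent experiments.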
# NHLRC2 = biological target: T2, NHLRC2 (UniProt Q8NBF2)
# T2 sequence (whole entry): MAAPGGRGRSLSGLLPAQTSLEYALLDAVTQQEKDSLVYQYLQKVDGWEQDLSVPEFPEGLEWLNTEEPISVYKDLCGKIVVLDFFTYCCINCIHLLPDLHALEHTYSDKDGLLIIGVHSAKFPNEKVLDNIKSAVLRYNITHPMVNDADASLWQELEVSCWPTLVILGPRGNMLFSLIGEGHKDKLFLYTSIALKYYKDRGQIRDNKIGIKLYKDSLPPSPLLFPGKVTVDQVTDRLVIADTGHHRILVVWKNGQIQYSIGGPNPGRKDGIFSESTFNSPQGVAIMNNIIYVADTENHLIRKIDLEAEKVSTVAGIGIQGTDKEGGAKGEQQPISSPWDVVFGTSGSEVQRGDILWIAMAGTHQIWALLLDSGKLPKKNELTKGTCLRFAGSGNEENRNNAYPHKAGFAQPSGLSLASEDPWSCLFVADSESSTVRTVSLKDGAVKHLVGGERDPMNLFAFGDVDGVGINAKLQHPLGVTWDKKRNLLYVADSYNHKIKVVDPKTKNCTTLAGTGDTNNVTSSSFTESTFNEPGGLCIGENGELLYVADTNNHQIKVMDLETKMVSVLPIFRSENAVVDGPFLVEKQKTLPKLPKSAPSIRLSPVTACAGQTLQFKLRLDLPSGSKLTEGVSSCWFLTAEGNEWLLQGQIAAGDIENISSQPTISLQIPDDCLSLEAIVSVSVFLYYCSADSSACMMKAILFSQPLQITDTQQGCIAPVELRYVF
# Summary of the method: as §1
# PSMD6 = biological target: T3, PSMD6 (UniProt Q15008)
# T3 sequence (whole entry): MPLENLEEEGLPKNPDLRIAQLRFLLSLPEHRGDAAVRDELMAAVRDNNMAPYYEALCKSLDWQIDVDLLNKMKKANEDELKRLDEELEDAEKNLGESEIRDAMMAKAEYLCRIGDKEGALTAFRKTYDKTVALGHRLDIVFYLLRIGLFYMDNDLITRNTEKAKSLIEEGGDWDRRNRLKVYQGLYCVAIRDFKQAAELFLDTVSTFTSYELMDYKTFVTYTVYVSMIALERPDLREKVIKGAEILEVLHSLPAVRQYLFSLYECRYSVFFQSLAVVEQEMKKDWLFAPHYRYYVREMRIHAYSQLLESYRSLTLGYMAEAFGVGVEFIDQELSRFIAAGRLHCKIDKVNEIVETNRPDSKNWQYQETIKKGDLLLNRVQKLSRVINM
# Summary of the method: as §1
# [1] = biological target: T4, UniProt Q12805|Q12805-2|Q12805-3|Q12805-4
# T4 sequence (whole entry): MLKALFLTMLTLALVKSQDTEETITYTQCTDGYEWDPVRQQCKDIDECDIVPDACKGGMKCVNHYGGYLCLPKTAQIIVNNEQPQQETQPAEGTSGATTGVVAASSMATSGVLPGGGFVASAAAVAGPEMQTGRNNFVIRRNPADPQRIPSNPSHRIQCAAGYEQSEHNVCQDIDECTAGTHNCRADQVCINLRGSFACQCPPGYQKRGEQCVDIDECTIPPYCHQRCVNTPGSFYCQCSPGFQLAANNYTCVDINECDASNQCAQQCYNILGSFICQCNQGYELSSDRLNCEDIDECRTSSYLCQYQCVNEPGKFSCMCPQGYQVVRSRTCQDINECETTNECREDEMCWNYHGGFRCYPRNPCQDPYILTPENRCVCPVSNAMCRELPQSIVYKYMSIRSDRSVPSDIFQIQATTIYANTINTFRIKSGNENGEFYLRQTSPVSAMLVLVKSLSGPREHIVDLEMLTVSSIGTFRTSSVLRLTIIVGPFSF
# Summary of the method: as §1
# UniProt Q53H96|Q53H96-2 = biological target: T5, UniProt Q53H96|Q53H96-2
# T5 sequence (whole entry): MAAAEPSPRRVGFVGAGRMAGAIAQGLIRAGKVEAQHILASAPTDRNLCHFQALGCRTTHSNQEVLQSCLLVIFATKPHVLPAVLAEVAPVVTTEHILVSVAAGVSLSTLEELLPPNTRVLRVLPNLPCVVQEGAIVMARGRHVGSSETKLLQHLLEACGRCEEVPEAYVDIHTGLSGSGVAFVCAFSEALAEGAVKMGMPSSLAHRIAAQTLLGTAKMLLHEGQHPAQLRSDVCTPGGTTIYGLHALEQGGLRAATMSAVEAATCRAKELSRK
# Summary of the method: as §1
# UniProt Q8N6R0 = biological target: T6, UniProt Q8N6R0
# T6 sequence (whole entry): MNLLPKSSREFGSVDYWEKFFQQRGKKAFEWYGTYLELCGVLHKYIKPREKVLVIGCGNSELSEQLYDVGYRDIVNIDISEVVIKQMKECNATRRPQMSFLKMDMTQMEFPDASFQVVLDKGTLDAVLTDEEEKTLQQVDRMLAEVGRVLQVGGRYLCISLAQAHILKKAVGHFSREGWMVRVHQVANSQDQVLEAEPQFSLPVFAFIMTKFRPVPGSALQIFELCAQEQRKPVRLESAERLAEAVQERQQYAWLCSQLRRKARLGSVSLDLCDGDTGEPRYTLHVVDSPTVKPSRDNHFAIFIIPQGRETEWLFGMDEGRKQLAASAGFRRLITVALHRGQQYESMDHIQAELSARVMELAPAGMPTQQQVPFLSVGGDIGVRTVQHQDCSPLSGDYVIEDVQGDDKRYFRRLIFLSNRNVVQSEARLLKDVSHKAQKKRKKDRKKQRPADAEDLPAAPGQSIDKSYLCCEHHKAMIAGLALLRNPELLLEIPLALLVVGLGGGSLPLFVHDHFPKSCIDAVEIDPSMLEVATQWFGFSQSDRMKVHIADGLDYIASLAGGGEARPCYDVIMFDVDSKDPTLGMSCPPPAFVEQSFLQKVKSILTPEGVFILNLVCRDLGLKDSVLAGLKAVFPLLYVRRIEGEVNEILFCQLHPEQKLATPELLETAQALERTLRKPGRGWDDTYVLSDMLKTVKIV
# Summary of the method: as §1
compound,measurement,setting,value
Nc1ncnc2c1ncn2[C@@H]1O[C@H](COP(=O)(O)OP(=O)(O)OP(=O)(O)O)[C@@H](O)[C@H]1O [adenosine triphosphate],NP40-soluble protein abundance,LAGE3; concentration: 1mM,0.907 ± 0.071
same,NP40-soluble protein abundance,LAGE3; concentration: 2mM,0.909 ± 0.073
same,NP40-soluble protein abundance,LAGE3; concentration: 4mM,0.901 ± 0.029
same,NP40-soluble protein abundance,LAGE3; concentration: 6mM,0.881 ± 0.072
same,NP40-soluble protein abundance,LAGE3; concentration: 8mM,0.903 ± 0.034
same,NP40-soluble protein abundance,LAGE3; concentration: 10mM,0.882 ± 0.011
same,NP40-soluble protein abundance,NHLRC2; concentration: 1mM,1.01 ± 0.078
same,NP40-soluble protein abundance,NHLRC2; concentration: 2mM,0.994 ± 0.096
same,NP40-soluble protein abundance,NHLRC2; concentration: 4mM,0.979 ± 0.091
same,NP40-soluble protein abundance,NHLRC2; concentration: 6mM,0.976 ± 0.12
same,NP40-soluble protein abundance,NHLRC2; concentration: 8mM,0.985 ± 0.1
same,NP40-soluble protein abundance,NHLRC2; concentration: 10mM,0.983 ± 0.09
same,NP40-soluble protein abundance,PSMD6; concentration: 1mM,0.959 ± 0.015
same,NP40-soluble protein abundance,PSMD6; concentration: 2mM,0.9 ± 0.021
same,NP40-soluble protein abundance,PSMD6; concentration: 4mM,0.893 ± 0.022
same,NP40-soluble protein abundance,PSMD6; concentration: 6mM,0.889 ± 0.048
same,NP40-soluble protein abundance,PSMD6; concentration: 8mM,0.921 ± 0.032
same,NP40-soluble protein abundance,PSMD6; concentration: 10mM,0.886 ± 0.025
same,NP40-soluble protein abundance,[1]; concentration: 1mM,1.03 ± 0.091
same,NP40-soluble protein abundance,[1]; concentration: 2mM,1.04 ± 0.052
same,NP40-soluble protein abundance,[1]; concentration: 4mM,1.06 ± 0.075
same,NP40-soluble protein abundance,[1]; concentration: 6mM,1 ± 0.088
same,NP40-soluble protein abundance,[1]; concentration: 8mM,1.05 ± 0.023
same,NP40-soluble protein abundance,[1]; concentration: 10mM,1.04 ± 0.025
same,NP40-soluble protein abundance,UniProt Q53H96|Q53H96-2; concentration: 1mM,1.04 ± 0.076
same,NP40-soluble protein abundance,UniProt Q53H96|Q53H96-2; concentration: 2mM,1.06 ± 0.1
same,NP40-soluble protein abundance,UniProt Q53H96|Q53H96-2; concentration: 4mM,1.09 ± 0.08
same,NP40-soluble protein abundance,UniProt Q53H96|Q53H96-2; concentration: 6mM,1.01 ± 0.14
same,NP40-soluble protein abundance,UniProt Q53H96|Q53H96-2; concentration: 8mM,1.03 ± 0.11
same,NP40-soluble protein abundance,UniProt Q53H96|Q53H96-2; concentration: 10mM,1.03 ± 0.1
same,NP40-soluble protein abundance,UniProt Q8N6R0; concentration: 1mM,1.04 ± 0.096
same,NP40-soluble protein abundance,UniProt Q8N6R0; concentration: 2mM,1 ± 0.081
same,NP40-soluble protein abundance,UniProt Q8N6R0; concentration: 4mM,1.05 ± 0.072
same,NP40-soluble protein abundance,UniProt Q8N6R0; concentration: 6mM,0.979 ± 0.085
same,NP40-soluble protein abundance,UniProt Q8N6R0; concentration: 8mM,1.05 ± 0.075
same,NP40-soluble protein abundance,UniProt Q8N6R0; concentration: 10mM,1.01 ± 0.053
